Here are results for 20 compounds from PubChem BioAssay (NCI).

Compounds without any hit were thinned out: in the full panel of roughly 79,000, 15% have a hit. Values without a mark were called inactive. Active and inactive are the calls of the source. Cut-off read from the data, not from the text of the source: active = growth inhibition above about 70%; inactive = the rest.

Experiment [1] can be described thus: NCI Yeast Anticancer Drug Screen. Data for the rad50 strain (AID 155).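 Note: 0% = growth of vehicle-only cultures of the same strain.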 As to conditions: S. cerevisiae rad50 strain growth inhibition, stronger effect = higher value; at 50.0 µM unless noted. The method, boiled down:
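Growth of the mutant yeast was measured after compound exposure and referenced to vehicle-treated cultures.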

The nature of experiment [2]: NCI Yeast Anticancer Drug Screen. Data for the mec2-1 strain (AID 157). As to conditions: S. cerevisiae mec2-1 strain, stronger effect = higher value; at 50.0 µM unless noted. The method, boiled down: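 Yeast mec2-1 mutant treated with compound. Readout: growth inhibition vs vehicle controls.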
A short description of experiment [3]: NCI Yeast Anticancer Drug Screen. Data for the sgs1 mgt1 strain (AID 161).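 Note: 0% = growth of cultures given vehicle only.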 As to conditions: S. cerevisiae sgs1 mgt1 strain, stronger effect = higher value; at 50.0 µM unless noted. A digest of the protocol:
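Inhibition of yeast growth, normalised to vehicle-treated controls, is reported for a strain bearing genetic alterations in DNA damage repair.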

A short description of experiment [4]: NCI Yeast Anticancer Drug Screen. Data for the cln2 rad14 strain (AID 165).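 Note: 0% = growth equal to vehicle treated cultures.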 As to conditions: S. cerevisiae cln2 rad14 strain, stronger effect = higher value; at 50.0 µM unless noted. The method, boiled down: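 cln2 rad14 yeast strain; compound exposure; growth inhibition read vs vehicle controls.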
The nature of experiment [5]: NCI Yeast Anticancer Drug Screen. Data for the bub3 strain (AID 167). As to conditions: S. cerevisiae bub3 mutant strain, stronger effect = higher value; at 50.0 µM unless noted. A digest of the protocol:
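Whole-cell yeast assay. The mutant strain was incubated with compounds, and growth inhibition was determined by comparison with vehicle-treated cells.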

A short description of experiment [6]: NCI Yeast Anticancer Drug Screen. Data for the mlh1 rad18 strain (AID 175). As to conditions: S. cerevisiae mlh1 rad18 strain growth inhibition, stronger effect = higher value; at 50.0 µM unless noted. The method, boiled down: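 Yeast w/ defined DNA-repair lesions; compound exposure; growth vs vehicle controls → % inhibition.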

As for `NC(=O)C1(N2CCCC2)CCN(Cc2ccccc2)CC1`, the growth inhibition was -9.2% in experiment [1]; -18.9% in experiment [2]; -17.6% in experiment [3]; -1.6% in experiment [4]; -10.6% in experiment [5]; -15.8% in experiment [6].

`O=C(Nc1ccc(C(=O)O)cc1)Nc1cccc(Cl)c1`: the growth inhibition in experiment [1] was -6.15%; in experiment [2] it was 2.1%; in experiment [3], -9.55%; in experiment [4], -14.3%; in experiment [5] it was 0.65%; in experiment [6], 7.4%.

On to `O=C(C[n+]1ccccc1CO)c1ccc(-c2ccccc2)cc1`, for which the growth inhibition in experiment [1] is 26.2%; in experiment [2], -6.4%; in experiment [3], 17.2%; in experiment [4], -4.85%; in experiment [5], 6.5%; in experiment [6], 5.4%.

With `COC(=O)c1ccccc1NS(=O)(=O)c1ccc(Cl)cc1`, the growth inhibition in experiment [1] is 42.2%; in experiment [2] it was 66.1%; in experiment [3], 75.7% (active); in experiment [4], 47.8%; in experiment [5], 93% (active); in experiment [6], 82.2% (active).

Consider `O=C(C[n+]1csc2ccccc21)c1ccccc1`, for which the growth inhibition in experiment [1] is 9%; in experiment [2] it was 15.3%; in experiment [3] it was 17.1%; in experiment [4], 20.4%; in experiment [5], 30.4%; in experiment [6], 3.8%.

Take `Cc1ccc(C)n1-c1ccccc1`: the growth inhibition in experiment [1] is -12.6%; in experiment [2], -37.5%; in experiment [3], -7.75%; in experiment [4], 9%; in experiment [5], -8.2%; in experiment [6], -19.4%.

On to `Cc1ccc(S(=O)(=O)CCN2CCN(C)CC2)cc1`, for which the growth inhibition in experiment [1] was 8.6%; in experiment [2], -9.25%; in experiment [3], -12.7%; in experiment [4] it was -26%; in experiment [5], -2.65%; in experiment [6], 1.05%.

With `COc1cc2ccc3c4ccccc4cnc3c2cc1OC`, the growth inhibition in experiment [1] was 8.1%; in experiment [2], 5.4%; in experiment [3], 0%; in experiment [4], 18.2%; in experiment [5], 13.7%; in experiment [6], 13.2%.

For the compound `O=C(/C(=C/c1ccccc1)c1ccccc1)N1c2ccccc2CC1c1c[nH]c2ccccc12` (stereo not given), the growth inhibition in experiment [1] was 17.4%; in experiment [2], 15.2%; in experiment [3] it was -10.9%; in experiment [4] it was 19.1%; in experiment [5] it was 3.3%; in experiment [6] it was 23.8%.

On to `Nc1ccc(C(=O)N/N=C/c2ccccc2O)cc1`, for which the growth inhibition is 16.9% in experiment [1]; 12.7% in experiment [2]; 4.15% in experiment [3]; 7.55% in experiment [4]; 0% in experiment [5]; 19.2% in experiment [6].

Consider `C=C1CC(C2OCOC3COCOC32)OC1=O` (stereo not given), for which the growth inhibition is -44.1% in experiment [1]; -12.9% in experiment [2]; -14.8% in experiment [3]; -22.6% in experiment [4]; 17.2% in experiment [5]; -2.1% in experiment [6].

With `Cc1ccccc1C(=O)C[n+]1ccccc1C`, the growth inhibition in experiment [1] is -11.8%; in experiment [2] it was 15.5%; in experiment [3], -5.7%; in experiment [4], -21.6%; in experiment [5], 4.1%; in experiment [6], 8.3%.

Consider `CC(C)COC(=O)/C=C/c1ccccc1`, for which the growth inhibition in experiment [1] was 19.8%; in experiment [2], 16.6%; in experiment [3], 20.6%; in experiment [4], 7.3%; in experiment [5], 2.9%; in experiment [6] it was 11.6%.

Take `COc1ccc(C(=O)N2N=C(C)C(C)(C)C2(C)O)cc1` (stereo not given): the growth inhibition in experiment [1] was -7.05%; in experiment [2], -23.1%; in experiment [3], -23.6%; in experiment [4] it was 2.5%; in experiment [5], -29.8%; in experiment [6], -1.95%.

With `CC(=O)OCC1COC(c2ccc(C)cc2)O1` (stereo not given), the growth inhibition in experiment [1] is 12.9%; in experiment [2] it was -2.1%; in experiment [3], -13.8%; in experiment [4] it was -2.5%; in experiment [5], -4.45%; in experiment [6] it was -11.8%.

As to `Cn1c2c(c(=O)c3ccccc31)CC(O)C(C)(C)O2` (stereo not given), the growth inhibition in experiment [1] was -23.6%; in experiment [2], -35.7%; in experiment [3], -6.4%; in experiment [4], 6%; in experiment [5], 3.35%; in experiment [6], -2.65%.

On to `CCN(CC)C(=O)CCn1cc(F)c(=O)[nH]c1=O`, for which the growth inhibition in experiment [1] is -65.8%; in experiment [2] it was -51%; in experiment [3], -35%; in experiment [4] it was 1.65%; in experiment [5], -25.8%; in experiment [6] it was -15.9%.

As to `O=C(/C(=C1\SS/C(=C(/C(=O)c2ccccc2)c2ccccc2)S1)c1ccccc1)c1ccccc1`, the growth inhibition is 34.6% in experiment [1]; 14.6% in experiment [2]; 17.7% in experiment [3]; 7.3% in experiment [4]; 5.75% in experiment [5]; 6.45% in experiment [6].

With `CC(=O)OCC(C)O` (stereo not given), the growth inhibition is 28% in experiment [1]; -9.7% in experiment [2]; 14.3% in experiment [3]; -0.3% in experiment [4]; 1.2% in experiment [5]; 2% in experiment [6].

As to `COc1ccc(/C=N\NC(=O)c2cnccn2)cc1`, the growth inhibition in experiment [1] is 9.15%; in experiment [2], 10.8%; in experiment [3] it was 5.35%; in experiment [4], 1.4%; in experiment [5], 15.7%; in experiment [6], 11.1%.
